This note sets out measurements from PubChem BioAssay (EPA / NIEHS).

What is called AC50 is the concentration at which the activity in the assay is half-maximal.

“And” between values parts separate entries of the source, which are not always exact repeats. Identical values can stand only once. The source holds several records for some structures; these can differ, active in one and inactive in another. The source made the active and inactive calls. The calls were made as follows: active = hit-call score of the fitted dose curve at least 0.9, where 1 is the maximum; inactive = score below 0.9.

Read-out in the test: Monocyte Chemoattractant Protein-1 (MCP1), CCL2 (gene 6347)
Kind of test: BSK_4H_MCP1: BioMAP Diversity Plus: 4H Assay for Monocyte Chemoattractant Protein-1 (MCP1) Biomarker Activity (AID 2283018). The conditions noted are these: primary human endothelial cells (HUVEC); actives raise or lower the signal. The method, then:
BSK_4H is a cell-based, multiplexed-readout assay that uses umbilical vein endothelium, a human vascular primary cell, with measurements taken at 24 hours after chemical dosing in a 96-well plate.BSK_4H_MCP1 is an assay component measured in the BSK_4H assay. It measures MCP-1 antibody related to regulation of gene expression using ELISA technology.Data from the assay component BSK_4H_MCP1 was analyzed into 1 assay endpoint. This assay endpoint, BSK_4H_MCP1, was analyzed with bidirectional fitting relative to DMSO as the negative control and baseline of activity. Using a type of binding reporter, gain or loss-of-signal activity can be used to understand changes in the signaling as they relate to the gene CCL2. Furthermore, this assay endpoint can be referred to as a primary readout, because this assay has produced multiple assay endpoints where this one serves a signaling function. To generalize the intended target to other relatable targets, this assay endpoint is annotated to the cytokine intended target family, where the subfamily is chemotactic factor.
The levels of cell surface (or secreted, indicated by the prefix "s") biomarker endpoints were measured by ELISA. Overt cytotoxicity to cells in confluent adherent cultures (all systems other than the BT system) was assessed by measuring total protein levels using sulforhodamine B (SRB) staining in parallel cultures at the time of biomarker measurements, indicated as SRB endpoints. For proliferation assays for adherent cell types, individual cell types are cultured at sub-confluence and relative cell numbers quantified by SRB staining at time points optimized for each system (48 h: 3C and CASM3C systems; 72 h: BT and HDF3CGF systems; 96 h: SAg system). SRB was performed by staining cells with 0.1% SRB after fixation with 10% TCA and reading wells at 560 nm.Viability and proliferation of PBMC (T cells) was quantified by Alamar Blue reduction for the SAg and BT systems. For PBMC viability (referred to as PBMC Cytotoxicity within the assay endpoint names), cells were plated (75,000/well in a 96-well plate) and then chemical samples added for 1 h before addition of activators, SEB and TSST-1 (20 ng/mL final concentration each). Cells were incubated for 90 h. Then, Alamar Blue (20 uL/well) (Invitrogen, Cat DAL1100) was added for 6 h, and the plates were read with a fluorescence microplate reader at 546/580 nm (excitation/emission). For PBMC proliferation, cells were plated and activated as above but incubated for only 16 h prior to addition of Alamar Blue. Plates were read after 6 h.
`C=CC1(C)OC(=O)N(c2cc(Cl)cc(Cl)c2)C1=O` (stereo not given): the outcome was inactive.
Regarding `C=CCC1=C(C)C(OC(=O)C2C(C=C(C)C)C2(C)C)CC1=O` (stereo not given), the outcome was inactive; the AC50 is 21 µM (active) and 34.3 µM (active).
With `CC1=C(C(=O)Nc2ccccc2)SCCO1`, the outcome was inactive.
The same measure, in the same setting: the entry for `CCCC1COC(Cn2cncn2)(c2ccc(Cl)cc2Cl)O1` (stereo not given) is “inactive”.
`Fc1ccc(Oc2ccnc3cc(Cl)cc(Cl)c23)cc1`: the AC50 was 22.1 µM (active).
Regarding `COC(=O)C=C(C)OP(=O)(OC)OC`, the result was inactive.
With `COC(=O)N(OC)c1ccccc1COc1ccn(-c2ccc(Cl)cc2)n1`, the AC50 was 7.63 µM (active).
Turning to `OC(c1ccc(Cl)cc1)(c1cncnc1)c1ccccc1Cl` (stereo not given), the AC50 was 16.6 µM (active).
Take `CCCN(CCC)c1c([N+](=O)[O-])cc(S(N)(=O)=O)cc1[N+](=O)[O-]`: the AC50 is 34.4 µM (active) [middle of 4 runs].
The same measure, in the same setting: then `CCCCC(CC)COC(=O)c1ccccc1C(=O)OCC(CC)CCCC` (stereo not given), with 14 µM (active).
Turning to `O=C(O)COc1nc(Cl)c(Cl)cc1Cl`, the result was inactive.
For `C=CCC1=C(C)[C@@H](OC(=O)[C@@H]2[C@@H](C=C(C)C)C2(C)C)CC1=O`, the AC50 is 23.4 µM (active).
On to `CCON=C(CC)C1=C(O)CC(c2c(C)cc(C)cc2C)CC1=O` (stereo not given), for which the result was inactive.
Regarding `COc1nc(C)nc(NC(=O)NS(=O)(=O)c2ccccc2Cl)n1`, the outcome was inactive.
The same measure, in the same setting: then `CCOC(=O)C(Cl)Cc1cc(-n2nc(C)n(C(F)F)c2=O)c(F)cc1Cl` (stereo not given), with “inactive”.
Regarding `CC(C)Oc1cc(-n2nc(C(C)(C)C)oc2=O)c(Cl)cc1Cl`, the AC50 was 25.8 µM (active).
For the compound `COC(=O)c1ccccc1C(=O)OC`, the result was inactive.
On the same count and under the same terms, the entry for `CCOP(=S)(OCC)SCn1c(=O)oc2cc(Cl)ccc21` is “inactive”.
`COc1ccc(C(c2ccc(OC)cc2)C(Cl)(Cl)Cl)cc1`: the AC50 was 13.3 µM (active).
Turning to `CCCCOC(=O)c1ccccc1C(=O)OCCCC`, the outcome was inactive and the AC50 is 26.4 µM (active).
For the compound `CO/C=C(/C(=O)OC)c1ccccc1Oc1cc(Oc2ccccc2C#N)ncn1`, the outcome was inactive and the AC50 was 21.1 µM (active).
With `CN(C)C(=S)SSC(=S)N(C)C`, the AC50 was 24 µM (active).
`CCCCNC(=O)n1c(NC(=O)OC)nc2ccccc21`: the outcome was inactive.
The same measure, in the same setting: the entry for `CNC(=S)S` is “inactive”.
`N#Cc1nn(-c2c(Cl)cc(C(F)(F)F)cc2Cl)c(N)c1S(=O)C(F)(F)F` (stereo not given): the AC50 is 23.1 µM (active).
As to `O=C(O)c1nc(Cl)ccc1Cl`, the outcome was inactive.
As for `CON(C)C(=O)Nc1ccc(Cl)c(Cl)c1`, the outcome was inactive.
Same read-out and setting: the entry for `COc1nc(NC(C)C)nc(NC(C)C)n1` is “inactive”.
Turning to `COP(=S)(OC)Oc1nc(Cl)c(Cl)cc1Cl`, the result was inactive.
On the same count and under the same terms, the entry for `Cc1cc(Cl)ccc1OCC(=O)O` is “inactive”.
As to `CCOc1cc(Oc2ccc(C(F)(F)F)cc2Cl)ccc1[N+](=O)[O-]`, the AC50 is 11.5 µM (active).
On the same count and under the same terms, then `N#Cc1cc(Br)c(O)c(Br)c1`, with 14.3 µM (active).
As for `Cc1c(F)c(F)c(COC(=O)C2C(/C=C(\Cl)C(F)(F)F)C2(C)C)c(F)c1F` (stereo not given), the result was inactive.
Consider `CC(C)(C)c1ccc(CSc2cnn(C(C)(C)C)c(=O)c2Cl)cc1`, for which the AC50 is 0.221 µM (active).
For `N#CC(CCc1ccc(Cl)cc1)(Cn1cncn1)c1ccccc1` (stereo not given), the result was inactive.
Regarding `Cc1ccc(-c2c(Cl)nc(C#N)n2S(=O)(=O)N(C)C)cc1`, the AC50 is 20 µM (active).
As to `CNC(=O)ON=CC(C)(C)SC`, the result was inactive.
